AID504770: growth inhibitors of E. coli YBA685 in a screen for V. cholerae RctB (chromosome II replication) inhibitors. AID 504770. z-score (concentration not given with the values). E. coli YBA685 rctB-dependent plasmid, OD600 growth, 3 h; hits give low values. 130,000 tested, 0.27% active; in the data active means z-score below about -2, passing the limit was not always enough
Mtb MbtI inh: MbtI salicylate synthase inhibition. P9WFX0. purified MbtI enzyme, fluorescence intensity read-out. inhibition, % (test concentration not listed). 100,000 tested, 0.89% active; in the data active means inhibition mostly above about 56%, no sharp cut-off; inactive means mostly below about 77%
Target sequence (P9WFX0 whole entry, looked up): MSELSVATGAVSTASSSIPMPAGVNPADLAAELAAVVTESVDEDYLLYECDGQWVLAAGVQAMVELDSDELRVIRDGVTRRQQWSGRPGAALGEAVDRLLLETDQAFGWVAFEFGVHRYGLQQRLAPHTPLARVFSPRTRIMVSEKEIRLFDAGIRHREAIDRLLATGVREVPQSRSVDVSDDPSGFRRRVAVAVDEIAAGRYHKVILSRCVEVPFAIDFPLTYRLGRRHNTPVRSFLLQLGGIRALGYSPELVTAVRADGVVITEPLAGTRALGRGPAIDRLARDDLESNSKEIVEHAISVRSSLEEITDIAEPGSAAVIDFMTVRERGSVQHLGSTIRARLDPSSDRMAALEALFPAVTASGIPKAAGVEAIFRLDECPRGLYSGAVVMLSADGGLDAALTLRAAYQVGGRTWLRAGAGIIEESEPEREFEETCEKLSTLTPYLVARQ
Mtb MenB inh: blocks the Mycobacterium tuberculosis MenB enzyme | 100,000 tested, 0.43% active | inhibition, % (concentration not given with the values) | MenB enzyme assay, absorbance read-out | AID 540299 | P9WNP5; in the data active means inhibition above about 21%, passing the limit was not always enough
Polio RdRp inh: poliovirus RNA polymerase inhibition. 150,000 tested, 0.66% active. AID 588519. % elongation, % (compound at 16.7 µg/mL). poliovirus polymerase elongation, fluorescence polarization; hits give low values. P03300; in the data active means % elongation below about 90%
Starred values were filed as active, the others as inactive; · = no result given. Shown are actives, neighbours in structure and some others; about 1.4% of the full set was active somewhere.

SMILES	AID504770	Mtb MbtI inh	Mtb MenB inh	Polio RdRp inh
CC(C)(C)c1cc2ncnc(NNC(=O)c3cccs3)c2s1	-0.1	-10	-32	104
CCOc1cc(C#N)c(-n2nnc3c(sc4nc(C)cc(C)c43)c2=O)cc1OCC	·	·	·	78*
C=CCn1c(N)nc2c1c(=O)n(C)c(=O)n2C	-0.6	-5	49*	101
CC(C)(C)C1(O)C=C(O)C(=O)N1c1cccnc1 (stereo not drawn)	0	·	53*	103
C[n+]1c(CF)sc2ccccc21	-0.85	97*	·	98
COC(=O)C1=NOC2C(=O)N(c3ccccc3)C(=O)C12 (stereo not drawn)	-1.4	-3	·	·
O=C1CSc2nnc(-c3ccccc3)n21	0.3	0	9	54*
CC(NCCC(=O)O)c1ccccc1 (stereo not drawn)	1.6	-3	34*	99
CC(C)(C)Nc1nc(OCC#N)nc(N2CCOCC2)n1	2.2	4	27	104
CC(C)P(=O)(c1cccc(C(=O)O)c1)C(C)C	0.55	·	23*	102
O=C(CSc1cccc[n+]1[O-])c1cccs1	-0.65	98*	·	100
O=C(Cn1c(S(=O)(=O)Cc2ccccc2)nc2ccccc21)NC1CC1	-0.5	-14	-8	101
CC1=CC(=O)C(N(C)C2CCS(=O)(=O)C2)=CC1=O (stereo not drawn)	1.8	100*	3	96
CN1CCN(c2ncnc3c2cnn3-c2ccccc2)CC1	-0.9	21	-36	101
CCCC(=O)Nc1nnc(CCC)s1	-0.9	-8	4	102
O=C(Nc1cccnc1)Nc1c[nH]c2c(Cl)cccc2c1=O	-1.2	-2	-39	106
CCCNC(=O)N(C)c1ncnnc1NC	-0.4	-4	29*	100
Cc1ccc(C(c2nnnn2C(C)(C)C)N2CCC(C)CC2)cc1 (stereo not drawn)	-2.1	-7	-13	103
CC(=O)OCc1c(C)c(C)c(C)c(C)c1C	0	·	·	·
CC12CCC(c3c1nn(-c1ccccc1)c3C(F)(F)F)C2(C)C (stereo not drawn)	-1	19	-29	104
Cc1ccc(OC(=O)c2cc(-c3ccc4c(c3)OCCO4)on2)cc1C	·	·	·	103
C=CCSc1n[nH]c(=O)n1-c1ccc(Cl)cc1	-0.1	3	4	104
O=C1Cn2c(nc3ccccc3c2=O)CN1Cc1ccc2c(c1)OCO2	1.1	2	4	102
N#Cc1ccc(OC(C(F)(F)F)C(F)(F)F)cc1C#N	-0.45	1	-23	100
O=C(Cn1ncc2c3ccccc3n(Cc3ccccc3)c2c1=O)N1CCOCC1	0.05	39	-1	102
SMILES	AID504770	Mtb MbtI inh	Mtb MenB inh	Polio RdRp inh
CN(C1CCCCC1)S(=O)(=O)N1CCCC(C(=O)O)C1 (stereo not drawn)	-0.65	-2	-11	104
COc1cc(C(=O)n2nc(C)c(Sc3ccc(Cl)cc3)c2C)cc(OC)c1OC	·	·	·	103
C/C(=N\NC(=O)c1ccn[nH]1)c1cc(O)ccc1O	-0.9	71*	-31	104
CCn1cc(C(=O)O)c(=O)c2cc(F)c(N3CCN(C)CC3)cc21	-6.9*	11	11	104
N#Cc1ccc(CSc2nnnn2C2CC2)cc1	-0.3	-9	-18	35*
CCN(c1ccccc1)S(=O)(=O)c1ccc(C(=O)OCC#N)cc1	-0.4	-1	12	66*
Cc1cc2c(cc1C)C(=O)C(N1CCOCC1)=C(c1ccccc1)C2=O	0	54*	8	102
O=c1[nH]c(NCCO)nc2ccccc12	-1.8	91	-13	105
N#CC1=C(S)NC(=O)CC1c1ccco1 (stereo not drawn)	-0.35	6	-39	79*
CN(C)CCCNCc1cccn1C	0.1	0	4	85*
c1ccc2[nH]c(SCCCN3CCCCC3)nc2c1	-0.4	8	-19	99
C1=CCC(CNCc2ccc3c(c2)OCO3)CC1 (stereo not drawn)	-1.1	0	-22	105
O=C(O)c1cc(-c2ccccc2)nc2ccccc12	-0.65	·	1	102
Fc1ccc(-n2nc(C(F)(F)F)cc2-c2cccs2)cc1	-0.8	·	·	·

Assay outcomes (PubChem BioAssay)
